Rows were chosen to be rich in hits. Some 0.59% of all compounds tested hit in one or more screens of this group.
PTHR1 ag – PTHR1 (human) receptor agonism | hit rate 0.075% among 410,000 | Potency, µM (doses to about 115 µM), hits mostly activators | HEK293 GP2 PTHR1 cells, GloSensor cAMP luminescence, 1 h; further: nearly all actives have a fitted effect of over 55% in size
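HEK-293-derived GP2 cells expressing PTHR1 and a GloSensor cAMP reporter, 3,000/well, plated overnight, given luciferin plus IBMX (each 0.5 mM as added) for 1 h at 37 °C, then compound for 1 h at 37 °C. Luminescence was read after 15 min at room temperature.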
LDHA block – blocks human lactate dehydrogenase A. P00338. purified LDHA, NADH/diaphorase-resazurin fluorescence; stronger effect = lower value. activity change, % (values are at about 110 or 230 µM). hit rate 0.15% among 480,000. AID 1347041; in the data active means activity change below about -30%; inconclusive means mostly about -25% to -30%
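Enzyme activity of human lactate dehydrogenase 5 (2 nM; 0.06 mM NADH, 0.2 mM pyruvate, 5 min, RT) is measured via a resazurin/diaphorase fluorescence readout of residual NADH.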
IDH1 R132H inh – blocks human mutant IDH1 R132H enzyme | AID 602179 | hit rate 0.093% among 390,000 | IDH1-R132H enzyme, NADPH consumption, diaphorase/resazurin fluorescence | O75874 | Potency, µM (top dose mostly 76.6 µM), actives largely listed as inhibitors; further: nearly all actives have a fitted effect of over 65% in size
Target sequence (O75874 whole entry R132H, stated change not applied): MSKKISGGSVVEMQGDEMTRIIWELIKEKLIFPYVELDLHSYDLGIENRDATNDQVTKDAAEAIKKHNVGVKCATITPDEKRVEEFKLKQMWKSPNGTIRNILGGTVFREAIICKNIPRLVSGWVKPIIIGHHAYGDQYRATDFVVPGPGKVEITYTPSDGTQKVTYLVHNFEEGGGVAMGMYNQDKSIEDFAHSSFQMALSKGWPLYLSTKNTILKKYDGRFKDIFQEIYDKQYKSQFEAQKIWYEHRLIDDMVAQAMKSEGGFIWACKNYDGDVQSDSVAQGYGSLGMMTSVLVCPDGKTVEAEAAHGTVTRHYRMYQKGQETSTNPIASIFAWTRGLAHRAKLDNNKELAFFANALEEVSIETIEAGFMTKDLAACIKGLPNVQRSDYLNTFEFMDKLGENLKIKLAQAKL
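IDH1-R132H (0.5 ug/mL) preincubated 30 min with compound, then NADPH (0.016 mM) and alpha-KG (2 mM) added; 80 min at RT, pH 7.5. Remaining NADPH coupled via diaphorase/resazurin to fluorescence (540/590 nm); concentration-response curves normalized to no-enzyme control.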
PINK1 expr mod – modulators of PINK1 expression; PINK1 immunofluorescence, high-content cytometry, 24 h; hit rate 0.2% among 410,000; Potency, µM (top dose mostly 76.6 µM), usual class: activators; active means well fitted activation curve with a large enough effect; inconclusive means small, poorly fitted or top-dose-only effect; cell line not stated here; further: nearly all actives have a fitted effect of over 65% in size
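A stable cell line was treated with compounds at 5 concentrations for 24 hours, with CCCP as control. PINK1 levels and mitochondrial localization were measured by immunofluorescence with mitochondrial, cell and nuclear markers after fixation, read by laser-scanning cytometry.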
Vif-A3G inh – inhibitors of Vif-APOBEC3G interaction | Q9HC16 | HeLa A3G-eYFP + Vif (tagged APOBEC3G with the HIV-1 protein that degrades it), YFP fluorescence, overnight | Potency, µM (highest dose often 46.1 µM), usual class: inhibitors | hit rate 0.076% among 410,000; further: nearly all actives have a fitted effect of over 60% in size
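Read-out is eYFP fluorescence (Ex 488/Em 500-530) from Vif-expressing HeLa A3G-eYFP cells; more signal means A3G escaped Vif-mediated degradation. Cells plated overnight, compound pinned in, incubated overnight at 37 deg C.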
Vif-A3F inh – inhibitors of Vif-A3F interaction | HeLa A3F-eYFP + Vif (tagged APOBEC3F with the HIV-1 protein that degrades it), YFP fluorescence increase | Potency, µM (series often up to 46.1 µM) | hit rate 0.2% among 390,000; further: nearly all actives have a fitted effect of over 65% in size
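HeLa cells stably expressing A3F-eYFP plus Vif, plated and incubated overnight at 37 deg C, then exposed to compounds overnight at 37 deg C. Blocked degradation read as raised yellow fluorescence (Ex 488/Em 500-530).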
IDH1 autofl – counter-screen for mutant IDH1 inhibitors: fluorescence interference; shares compounds with IDH1 R132H inh; Resorufin detection reagent fluorescence interference, cell-free; inhibition of signal, % at 51.2 µM; 750 tested, under 10 active; AID 623980
IDH1 WT – wild-type IDH1 (human) inhibition counterscreen | shares compounds with IDH1 R132H inh | WT IDH1 enzyme, NADPH diaphorase/resazurin fluorescence | Potency, µM (doses to about 115 µM), hits mostly inhibitors | hit rate 9% among 750 | AID 623995; further: nearly all actives have a fitted effect of over 55% in size
Target sequence (O75874 whole entry, looked up): as the sequence (O75874 whole entry R132H, stated change not applied) above, with H132R counted along it
IDH1 R132H conf – confirmation of human mutant IDH1 inhibitors; hit rate 83% among 750; shares compounds with IDH1 R132H inh; IDH1 R132H enzyme, NADPH diaphorase/resazurin fluorescence; Potency, µM (doses to about 76.6 µM), usual class: inhibitors; further: nearly all actives have a fitted effect of over 50% in size
A number is an active result; . = inactive; ? = inconclusive; / = not tested or not shown. Unless noted, the call rests on the fitted dose curve; in most records, active means well fitted curve in the direction sought with a large enough effect; inconclusive means small, poorly fitted or top-dose-only effect, or another doubt; inactive means no such curve, though single readings can be large; an effect the other way counts as inactive or inconclusive.

SMILES	PTHR1 ag	LDHA block	IDH1 R132H inh	PINK1 expr mod	Vif-A3G inh	Vif-A3F inh	IDH1 autofl	IDH1 WT	IDH1 R132H conf
O=C(/C=C/c1ccc(Cl)cc1)c1ccc(O)cc1	/	.	/	/	/	/	/	/	/
COc1ccc(N2C(=O)CCSC23C(=O)N(Cc2ccc(F)cc2)c2ccccc23)cc1Cl (stereo not drawn)	.	.	?	.	.	.	.	.	32µM
O=C(CCCC(=O)N(c1ccc2c(c1)OCCO2)C(C(=O)NC1CCCCC1)c1ccc(F)cc1)Nc1ccccn1 (stereo not drawn)	.	.	9.27µM	/	.	.	.	.	12.6µM
CCn1c(=O)c2cc(C(=O)N(C)c3cc(C)ccc3C)sc2c2ccccc21	.	.	?	.	.	.	.	.	20µM
CCC(C)NC(=O)c1ccccc1NS(=O)(=O)c1c(F)cccc1F (stereo not drawn)	/	.	/	/	/	/	/	/	/
CCOC(=O)C1CCN(CC(C)(C)NS(=O)(=O)c2ccc(C)cc2)CC1	.	.	.	.	.	.	/	/	/
CCN(CC)c1ccc(-c2nn3c(-c4n[nH]c5c4CCC5)nnc3s2)cc1	.	.	?	.	.	.	.	.	40µM
Cc1cc(NC(=O)CCC(=O)N(c2cccnc2)C(C(=O)NC2CCCC2)c2ccccc2)no1 (stereo not drawn)	.	.	?	.	.	.	.	.	?
c1ccc(Nc2c3c(nc4ccccc24)CCC3)cc1	.	.	.	.	.	.	/	/	/
CCOC(=O)C1=C(C(F)(F)F)NC2(O)c3ccccc3C(=O)C12O (stereo not drawn)	/	.	/	/	/	/	/	/	/
COc1cc(CN2CCC(C(O)(c3ccccc3)c3ccccc3)CC2)ccc1OCc1ccccc1	/	.	/	/	/	/	/	/	/
Cc1cc(C)c(-c2n[nH]c3c2C(c2ccccc2F)N(Cc2ccco2)C3=O)c(O)c1 (stereo not drawn)	.	.	?	.	.	.	.	.	?
O=C(/C=C/c1ccc(Cl)cc1)c1ccc([N+](=O)[O-])o1	.	.	11.2µM	.	?	.	.	?	8.91µM
CCCCN(CC)C(=O)CSc1nc2n[nH]c(C)c2c(=N)n1-c1cccc(C)c1	.	.	.	.	.	.	/	/	/
FC(F)(F)c1cccc(Nc2c3c(nc4ccc(Cl)cc24)CCC3)c1	.	.	?	?	.	?	.	.	?
O=C(NCC1(N2CCOCC2)CCSC1)Nc1ccc(Cl)c(Cl)c1 (stereo not drawn)	/	.	/	/	/	/	/	/	/
Cc1cc(/C=C/C(=O)c2ccc(O)c(CCCl)c2)cc(C)c1OC(F)F	/	.	/	/	/	/	/	/	/
Cc1ccc2[nH]c(=O)c3cc(C(=O)N(C)c4ccc(C)c(C)c4)sc3c2c1	.	.	52µM	.	.	.	.	.	16µM
COc1ccc(-c2cc3nc(C4CCN(C(=O)OC(C)(C)C)CC4)c(C(=O)O)cn3n2)cc1	.	.	21µM	?	.	.	.	79µM	16µM
O=C(O)c1cccc(-n2cccc2/C=C2/NC(=O)N(c3ccc(Cl)cc3)C2=O)c1	.	.	.	.	.	.	/	/	/
COc1cc(NS(=O)(=O)c2ccc(NC(=S)NC(=O)/C=C/c3ccc(F)cc3)cc2)ncn1	.	.	6.56µM	.	.	.	.	11.2µM	1.41µM
COc1ccccc1-c1cc(=O)c2cc(NC(=O)c3ccccc3Br)ccc2o1	/	.	/	/	/	/	/	/	/
CC(=O)c1cccc(NCC(=O)c2ccc(C)c([N+](=O)[O-])c2)c1	.	.	16.5µM	.	.	.	.	.	39.8µM
O=C(CSc1nc(-c2ccc(F)cc2)cc(C(F)(F)F)n1)NC1CCCCC1	/	.	/	/	/	/	/	/	/
COc1ccc(CN(CCC(c2ccc(F)cc2)C2CCOC(C)(C)C2)C(=O)c2ccco2)cc1 (stereo not drawn)	.	.	?	.	.	.	.	.	?
SMILES	PTHR1 ag	LDHA block	IDH1 R132H inh	PINK1 expr mod	Vif-A3G inh	Vif-A3F inh	IDH1 autofl	IDH1 WT	IDH1 R132H conf
CCCn1cc(S(=O)(=O)c2cc(C)ccc2C)c(=O)c2cc(F)c(N3CCCCCC3)cc21	.	.	?	?	.	.	.	.	16µM
CSc1cccc(NC(=O)CC(C)(C(=O)O)c2ccccc2)c1 (stereo not drawn)	/	.	/	/	/	/	/	/	/
CCOc1ccc(CNC(=O)CS(=O)(=O)Cc2nc(-c3ccccc3C)oc2C)cc1	/	.	/	/	/	/	/	/	/
COc1cc(C(=O)Nc2nc3ccccc3s2)ccc1OCc1c(C)noc1C	.	.	.	.	.	.	/	/	/
CC(C)(C)OC(=O)N1CCC(c2cc(=O)n3[nH]cc(C(=O)Nc4ccc(F)c(Cl)c4)c3n2)CC1	.	.	?	.	.	.	.	?	10µM
CCN(CC)c1ccc(/C=N/NC(=O)Cc2nnc(NC(=O)Nc3ccccc3)s2)cc1	.	.	4.1µM	.	.	.	.	.	6.3µM
Cc1ccn2c(=O)cc(CSc3ccccc3NS(=O)(=O)c3ccc(C(C)C)cc3)nc2c1	/	.	/	/	/	/	/	/	/
CCOC(=O)c1ccc(N2C(=O)c3n[nH]c(C)c3C2c2cccc(Br)c2)cc1 (stereo not drawn)	?	.	?	.	.	.	.	.	25.1µM
CC(=O)Oc1ccc(C(=O)[C@H]2[C@H]3C(=O)N(c4ccc(C)cc4C)C(=O)[C@H]3[C@@H]3C=CC=NN32)cc1	.	.	41.4µM	.	.	.	.	.	28.2µM
CCc1cccc(CC)c1-n1c(SCC(=O)N2CCc3ccccc3C2)nnc1-c1cccnc1	.	.	52.1µM	.	.	.	.	.	14.1µM
Brc1ccc(-c2csc(NNC3=NCCCCC3)n2)cc1	.	.	26.1µM	.	.	.	.	.	?
Cc1cn2c3c(=O)[nH]c(=O)n(C)c3nc2n1CCNc1cccc(Cl)c1	/	.	/	/	/	/	/	/	/
COc1ccc(OC)c(NC(=O)COc2ccc(C(C)C)cc2-n2cnnc2)c1	/	.	/	/	/	/	/	/	/

Source: PubChem BioAssay (National Center for Advancing Translational Sciences (NCATS))
